# Measurements: PubChem BioAssay (NCI)
# The panel holds about 83,000 compounds, 20% with a hit somewhere; the sample as a whole holds those more often.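 Treatment: one concentration, 48 hours, 96-well format. Scoring: percent growth, with anything below 10 considered active.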 Values without a mark were called inactive. The source made the active and inactive calls.
# How the values were obtained:
# Test in all cases: NCI-60 one-dose screen, 48 h (100 = growth as untreated, 0 = no growth, -100 = all killed)
# Details in all cases: 10 µM unless noted
# DU-145 prostate = test system: DU-145 prostate
# K-562 leukemia = test system: K-562 leukemia
# MDA-MB-231 breast = test system: MDA-MB-231 breast
# RXF 393 renal = test system: RXF 393 renal
# SF-268 CNS = test system: SF-268 CNS
# SF-295 CNS = test system: SF-295 CNS
# SF-539 CNS = test system: SF-539 CNS
# UACC-257 melanoma = test system: UACC-257 melanoma
# M14 melanoma = test system: M14 melanoma
# MALME-3M melanoma = test system: MALME-3M melanoma
Compound,growth (DU-145 prostate),growth (K-562 leukemia),growth (MDA-MB-231 breast),growth (RXF 393 renal),growth (SF-268 CNS),growth (SF-295 CNS),growth (SF-539 CNS),growth (UACC-257 melanoma),growth (M14 melanoma),growth (MALME-3M melanoma)
COc1ccc(Cn2cc3c(c2-c2ccccc2)CCc2cnoc2-3)cc1N,13.7%,14.8%,15.2%,15.2%,28.7%,-19.7% (active),-13.1% (active),63.2%,18.2%,
COc1ccc(OC)c(Cn2cc3c(c2-c2ccccc2)CCc2cnoc2-3)c1,94.7%,16.6%,64.7%,80%,71.8%,22.8%,54.9%,79.5%,50.7%,
COc1ccc(/C=C(/C(=O)N2CCCCC2)c2cc(OC)c(OC)c(OC)c2)cc1,9.17% (active),11%,41.5%,-1.64% (active),50.1%,14.1%,-10.5% (active),75%,-6.93% (active),
O=C(O)c1occ(Cl)c1Cl,114%,101%,110%,108%,113%,101%,111%,108%,114%,
CCOC(=O)C1=NN(c2ccccc2)C2=NC(=O)/C(=C\c3cn(-c4ccccc4)nc3-c3cc4ccccc4o3)C(=O)N12,109%,74.9%,78.7%,124%,105%,108%,114%,102%,101%,
CC1(C)NC(=S)NC1=O,116%,89%,,105%,111%,95.7%,111%,106%,98.5%,106%
O=C1OC(c2ccc(-c3ccccc3)cc2)=C/C1=C/c1c2ccccc2cc2ccccc12,121%,93.3%,98.5%,,95.9%,,110%,-47.9% (active),108%,113%
O=C(/C=C/c1c[nH]c2ccccc12)c1cc2ccccc2o1,95.6%,37.2%,84.6%,114%,80.6%,91%,82.1%,98.4%,84.2%,
CCCCN(CCCC)CC(O)CN(CC)CC (stereo unspecified),113%,92.4%,95.8%,104%,106%,,108%,105%,95%,
COc1ccccc1Cn1cc2c(c1)-c1oncc1CC2,22.5%,15.9%,16.5%,4.54% (active),35.2%,-28.8% (active),-13.8% (active),66.7%,14.4%,
CC(=O)c1nn(-c2ccc(C)cc2)cc1C(=O)c1cc2c(ccc3ccccc32)oc1=O,110%,81.2%,73%,126%,99.5%,92.1%,94.1%,104%,91.3%,
COc1cccc(Cn2cc3c(c2)-c2oncc2CC3)c1,11.3%,13.6%,5.68% (active),8.73% (active),37.6%,-29.1% (active),-7.13% (active),73.1%,12.5%,
C=C(C)[C@@H]1CC[C@]2(COC(=O)c3ccccc3C(=O)O)CC[C@]3(C)[C@H](CC[C@@H]4[C@@]5(C)CCCNC(C)(C)[C@@H]5CC[C@]43C)[C@@H]12,65.9%,,94.3%,,73.2%,66.6%,75.7%,81.7%,61.7%,68.2%
CC1=C[C@@H]2c3c(c(O)c(O)c4oc5cc(O)cc(O)c5c(=O)c34)[C@@H](c3cc(O)c(O)c4oc5cc(O)cc(O)c5c(=O)c34)[C@@H]2C(C)(C)C1,20.7%,,-38.2% (active),,3.54% (active),-26.7% (active),-5.82% (active),27%,-47% (active),-10.3% (active)
O=C1c2ccccc2CCc2ccccc21,104%,,96.8%,101%,96.5%,76.8%,107%,103%,96.2%,98%
c1ccc(-c2cn3ccnc3c(-c3ccc4ncn(C5CCCCC5)c4c3)n2)cc1,70.7%,29.4%,58.5%,55%,78.2%,60.2%,72.2%,94.8%,61.8%,
Cc1c(C(N)=O)sc2c1c(=O)n(Cc1ccccc1)c1nnc(S(C)(=O)=O)n21,101%,,101%,49.3%,96.7%,89.4%,,80.8%,76%,92.4%
CCS(=O)(=O)OCCO[C@H]1Cc2cc3ccc(=O)oc3cc2OC1(C)C,103%,,115%,,98.9%,101%,100%,97.8%,104%,105%
CC1(c2ccc(Br)cc2)NC(=O)NC1=O (stereo unspecified),111%,,105%,112%,98.4%,110%,100%,98.4%,103%,113%
COC(=O)Nc1nc2ccc(C(=O)c3ccccc3N(C)C3COC3)cc2[nH]1,33.7%,,55.2%,,45.7%,14.3%,9.06% (active),37.9%,12.8%,58.8%
COC1=C(OC)C(=O)c2ccccc2C1=O,112%,,94%,93.2%,,108%,102%,76.7%,105%,126%
COc1ccc(OC)c(Cn2cc3c(c2)-c2oncc2CC3)c1,52%,14.7%,42%,36.7%,57.5%,-8.86% (active),-7.35% (active),60.5%,4.07% (active),
COc1ccc(Cn2cc3c(c2-c2ccc(OC)cc2)CCc2cnoc2-3)cc1,10.5%,14.7%,8.41% (active),-1.78% (active),30.5%,,-28% (active),65.2%,1.32% (active),
CC1(C)Oc2cc3oc(=O)ccc3cc2C[C@@H]1OCCOS(=O)(=O)c1ccc(C#N)cc1,103%,,94.5%,,89.2%,87.7%,96.6%,84.2%,98.4%,93.6%
O=S(=O)(Cc1cccc2c(CS(=O)(=O)c3ccc(Cl)cc3)cccc12)c1ccc(Cl)cc1,91.2%,83.2%,97.3%,109%,92.5%,,94.3%,107%,102%,
O=C1C(Cl)=C(SC2=NCCN2)C(=O)c2ccccc21,,65%,56.3%,121%,62.1%,106%,105%,36.9%,4.35% (active),-50.3% (active)
CCCCCCCCCCCCCCCCCC1=NCCN1CS(=O)(=O)O,33.7%,-10.9% (active),-15.8% (active),69.9%,-24.5% (active),74.6%,61.2%,91.8%,34.6%,
CC1(C)NCCC[C@]2(C)[C@H]3CC=C4[C@@H]5C[C@](C)(COC(=O)c6ccccc6C(=O)O)CC[C@]5(C)CC[C@@]4(C)[C@]3(C)CC[C@@H]12,79.3%,,84%,,60.7%,60.3%,66.6%,67.8%,69.3%,66.3%
CC(C)OC(=O)[C@H](C)N[P@@](=O)(OC[C@@]1(C)O[C@@H](n2cc(F)c(N)nc2=O)C[C@@H]1O[P@](=O)(N[C@@H](C)C(=O)OC(C)C)Oc1ccccc1)Oc1ccccc1,103%,,119%,,54%,103%,63.3%,92.6%,91.6%,91.1%
CC([C@H]1CC=C2C3CCC4=C[C@@H](N(C)C)CC[C@]4(C)C3CC[C@@]21C)N(C)C (stereo partly specified),57%,,-6.46% (active),,2.29% (active),-86.8% (active),4.25% (active),17.9%,-56.8% (active),83.9%
